# Source: PubChem
# esBAF inh – blocks esBAF chromatin remodeling in mouse ES cells; reporter increase, % at 12.5 µM; Bmi1-luciferase knock-in reporter, 24 h; 100% = twice the neutral-well signal; 350,000 compounds, 2% hits; in the data active means activation above about 40%; inconclusive means no clear call, values can overlap the other calls;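 further: 0% = median of the plate's neutral control wells and 100% = double that signal; a rise in the Bmi1 reporter signal indicates esBAF inhibition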
# PHOSPHO1 block – PHOSPHO1 (human) inhibition; recombinant PHOSPHO1, absorbance phosphatase assay; 290,000 compounds, 1.1% hits; inhibition, % at 13.3 µM; Q8TCT1; in the data active means inhibition above about 60%
# Target sequence (Q8TCT1 whole entry, looked up): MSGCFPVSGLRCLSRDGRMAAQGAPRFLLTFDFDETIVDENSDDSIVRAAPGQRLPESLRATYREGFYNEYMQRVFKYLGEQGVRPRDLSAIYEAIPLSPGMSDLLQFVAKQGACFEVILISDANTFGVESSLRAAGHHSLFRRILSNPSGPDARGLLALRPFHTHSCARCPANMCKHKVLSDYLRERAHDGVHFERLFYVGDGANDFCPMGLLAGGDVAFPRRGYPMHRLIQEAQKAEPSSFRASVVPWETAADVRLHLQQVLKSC
# A3G deaminase – APOBEC3G (human) deaminase inhibition; Q9HC16; recombinant A3G, ssDNA deamination FAM/TAMRA fluorescence; inhibition, % at 20 µM; 330,000 compounds, 0.28% hits;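 active means inhibition of at least 40% at 20 µM, with no more than 30% in the related APOBEC3A deaminase screen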;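 further: plate controls were DMSO wells with A3G for no effect and wells lacking A3G enzyme for full effect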
# APOBEC3A inh – blocks human APOBEC3A ssDNA deamination; P31941; recombinant A3A, FAM/TAMRA ssDNA deamination fluorescence; inhibition, % at 20 µM; 330,000 compounds, 0.41% hits; AID 493011;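 active means at least 40% inhibition at 20 µM here, with at most 30% in a related deaminase screen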;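 further: plate controls were A3A with DMSO for no effect and wells lacking A3A enzyme for full effect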
# Target sequence (P31941 whole entry, looked up): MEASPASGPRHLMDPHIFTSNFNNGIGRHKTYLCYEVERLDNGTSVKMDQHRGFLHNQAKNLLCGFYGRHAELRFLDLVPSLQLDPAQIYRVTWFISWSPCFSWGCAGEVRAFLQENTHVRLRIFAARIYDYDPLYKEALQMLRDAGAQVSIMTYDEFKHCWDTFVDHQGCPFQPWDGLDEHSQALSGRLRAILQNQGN
# Wnt act – activators of Wnt/beta-catenin signaling; Wnt/beta-catenin reporter cell assay, activator, plate reader; activation, % at 9.35 µM; 300,000 compounds, 1.2% hits; AID 743398; in the data active means activation above about 30%, passing the limit was not always enough; inconclusive means no clear call, values can overlap the other calls;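 further: 0% = neutral control wells and 100% = positive control wells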
# MITF act – increases MITF-driven TRPM1 promoter luciferase signal; activation, % at 12.5 µM; SK-MEL-5 TRPM1-promoter luciferase, 24 h; % of positive control, neutral wells = 0; 300,000 compounds, 0.75% hits;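 active means mean activation of at least 80% with every replicate also reaching 80%; inconclusive means mean reaches 80% but some replicate falls short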;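 further: 0% = neutral control wells and 100% = parthenolide positive control wells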
# esBAF Ring1 qPCR – de-represses Ring1 in mouse ESCs, confirming esBAF inhibition. shares compounds with esBAF inh. mouse ESC E14, Ring1 mRNA RT-qPCR fold change. fold change at 33 µM. 550 tested, under 10 active. AID 743176;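 active means Ring1 gene expression raised more than 2-fold over untreated cells in both replicates at either tested dose; inconclusive means only one replicate above 2-fold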;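 further: Ring1 transcript normalised to actin housekeeping signal by TaqMan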
# esBAF Fgf4 qPCR – esBAF inhibition confirmed by Fgf4 repression | mouse ESC E14, Fgf4 mRNA qPCR fold change; hits give low values | AID 743177 | Fgf4 expression fold change at 33 µM | 550 compounds, 4% hits | shares compounds with esBAF inh;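 active means Fgf4 expression under 0.8 fold of control in both repeat measurements at one or both tested doses; inconclusive means under 0.8 fold in just a single repeat measurement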;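 further: Fgf4 transcript normalised to actin in duplex TaqMan qPCR; cells exposed to compound for 24 h before lysis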
# Bmi1 derepress – de-represses Bmi1 in mouse ESCs, confirming esBAF inhibition. shares compounds with esBAF inh. mouse ESE14 ES cells, Bmi1 mRNA qPCR fold; hits give high values. fold change at 33 µM. 550 tested, under 10 active. AID 743180;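 active means Bmi1 expression fold change above 6 at either tested concentration, seen in replicate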;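 further: higher fold means more Bmi1 de-repression and stronger esBAF inhibition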
# A549 tox SP – kills or reduces viability of A549 cells. shares compounds with esBAF inh. A549 cytotoxicity, plate reader. cell viability change % (negative = cytotoxic), % at 25 µM, hits read low. 550 tested, under 10 active. AID 743188; call rule not given here
# HepG2 tox SP – kills or reduces viability of HepG2 cells | shares compounds with esBAF inh | HepG2 cytotoxicity, plate reader; hits give low values | 550 compounds, 4% hits | activity change, negative = inhibition, % at 25 µM; in the data active means activity change below about -50%
# HEK293 cytotox SP – cytotoxicity in HEK293 cells | plate reader | shares compounds with esBAF inh | AID 743190 | activity change, negative = inhibition, % at 25 µM, hits read low | 550 compounds, 3% hits; in the data active means activity change below about -38%, passing the limit was not always enough
# Active calls of the source: *; ? = inconclusive; nt = no result shown. This is a sample that favours compounds with a hit; in the whole collection about 3.6% have one here.
SMILES,esBAF inh,PHOSPHO1 block,A3G deaminase,APOBEC3A inh,Wnt act,MITF act,esBAF Ring1 qPCR,esBAF Fgf4 qPCR,Bmi1 derepress,A549 tox SP,HepG2 tox SP,HEK293 cytotox SP
COc1ccc(Nc2nc3ccccc3n3nnnc23)cc1,5,16,-6,1,nt,0,nt,nt,nt,nt,nt,nt
C[C@@H]1CCCCO[C@H](CN(C)CC2CCCCC2)[C@H](C)CN([C@H](C)CO)C(=O)c2cc(NC(=O)NC3CCCCC3)ccc2O1,-2,nt,nt,nt,nt,nt,nt,nt,nt,nt,nt,nt
c1ccc(-n2ncc3c(NCc4cccnc4)ncnc32)cc1,nt,-44,-3,-5,nt,47,nt,nt,nt,nt,nt,nt
Cc1csc(N/N=C/c2ccccc2F)n1,62*,-3,-9,-7,11,49,1,0.94,1.6,-6,-57*,-2
c1ccc(-n2nnnc2-n2nnc3ccccc32)cc1,-3,15,1,0,0,-8,nt,nt,nt,nt,nt,nt
COc1ccc(C(=O)NCCS(=O)(=O)NCCc2ccccc2)cc1,56*,nt,-10,-5,-1,66,1.3,1.2,1.4,-1,-12,-10
CC(=O)Nc1ccc2nc(SCC(=O)Nc3ccc(N4CCOCC4)c(Cl)c3)sc2c1,48*,-99,38,43,?,nt,0.77,0.86,1.4,-6,-10,-6
COc1ccc(-c2cc(C(=O)N3CCN(c4ccccc4)CC3)no2)cc1,60*,44,-5,-4,-3,55,1.3,0.93,1.6,4,34,-9
Cc1ccc(NNC(=O)c2ccno2)cc1Cl,nt,33,8,-3,-3,nt,nt,nt,nt,nt,nt,nt
O=C(CCN1C(=O)/C(=C/C=C/c2ccccc2)SC1=S)Nc1cccnc1,67*,2,-12,-3,21,52,1.2,0.59*,4,-10,-5,-5
Cc1ccc(S[C@@H](CCN2CC[C@H](C)CCC2=O)c2ccccc2)cc1,11,4,6,-1,-9,-5,nt,nt,nt,nt,nt,nt
CCC(C)c1ccc(NC(=O)C2CC2)cc1 (stereo not drawn),74*,-10,-8,-7,23,46,1.1,0.84,1.7,-13,-10,-4
Cc1nc(CSc2nnc(N)s2)cs1,nt,-8,-11,6,-1,-1,nt,nt,nt,nt,nt,nt
COc1ccc(Nc2cc(C)c3c(O)cccc3n2)cc1,57*,27,4,-3,0,130*,1.4,1.2,1.2,-8,6,-13
O=C(O)c1ccc(-c2ccccc2)[nH]1,7,3,-5,-2,-1,-4,nt,nt,nt,nt,nt,nt
COc1ccc(CN(C)C[C@@H]2Oc3c(NS(=O)(=O)c4ccc(C)cc4)cccc3C(=O)N([C@H](C)CO)C[C@@H]2C)cc1,-5,nt,nt,nt,nt,nt,nt,nt,nt,nt,nt,nt
CC(C)(O)C#Cc1ccc([C@@H]2[C@@H](CO)N3CCCCN(C(=O)c4ccc(F)cc4)C[C@@H]23)cc1,-1,nt,nt,nt,nt,nt,nt,nt,nt,nt,nt,nt
COc1ccc(CCC(=O)N2CCc3ccccc32)cc1,63*,-20,-3,-4,20,nt,1.1,0.91,1.4,-5,-2,-11
COc1cccc(NC(=O)C(=O)NCCC2CCCCN2S(=O)(=O)c2ccccc2)c1 (stereo not drawn),79*,nt,-3,0,-3,110*,0.99,0.94,1.8,-9,-33,-15
O=c1sc(N2CCN(c3ccc(F)cc3)CC2)nc2ccsc12,62*,26,1,0,26,nt,1.3,0.94,1.6,3,-13,-9
CN(C)c1ccc(C(=O)c2ccccc2)cc1,58*,49,-5,0,24,73,1.1,?,1.5,-7,4,1
